Experimental findings from PubChem BioAssay (Tox21) are described below.

Values joined by “and” are separate entries in the source; they are usually repeats but may differ in a detail not shown here. Equal values may be shown once. Inconclusive results are not listed. Active and inactive are the calls of the source. Calls follow the shape of the dose curve; as a rule, active = well fitted curve in the direction sought with a large enough effect in the repeat runs; inconclusive = weak or mixed curves; inactive = no such curve, though single readings can be large; an effect the other way counts as inactive or inconclusive.
% is scaled to controls: 0 for no effect and ±100 for the full control effect; potency is read from the fitted curve at half-maximal effect.

Chain of Androgen receptor (Homo sapiens) (P10275 whole entry, looked up): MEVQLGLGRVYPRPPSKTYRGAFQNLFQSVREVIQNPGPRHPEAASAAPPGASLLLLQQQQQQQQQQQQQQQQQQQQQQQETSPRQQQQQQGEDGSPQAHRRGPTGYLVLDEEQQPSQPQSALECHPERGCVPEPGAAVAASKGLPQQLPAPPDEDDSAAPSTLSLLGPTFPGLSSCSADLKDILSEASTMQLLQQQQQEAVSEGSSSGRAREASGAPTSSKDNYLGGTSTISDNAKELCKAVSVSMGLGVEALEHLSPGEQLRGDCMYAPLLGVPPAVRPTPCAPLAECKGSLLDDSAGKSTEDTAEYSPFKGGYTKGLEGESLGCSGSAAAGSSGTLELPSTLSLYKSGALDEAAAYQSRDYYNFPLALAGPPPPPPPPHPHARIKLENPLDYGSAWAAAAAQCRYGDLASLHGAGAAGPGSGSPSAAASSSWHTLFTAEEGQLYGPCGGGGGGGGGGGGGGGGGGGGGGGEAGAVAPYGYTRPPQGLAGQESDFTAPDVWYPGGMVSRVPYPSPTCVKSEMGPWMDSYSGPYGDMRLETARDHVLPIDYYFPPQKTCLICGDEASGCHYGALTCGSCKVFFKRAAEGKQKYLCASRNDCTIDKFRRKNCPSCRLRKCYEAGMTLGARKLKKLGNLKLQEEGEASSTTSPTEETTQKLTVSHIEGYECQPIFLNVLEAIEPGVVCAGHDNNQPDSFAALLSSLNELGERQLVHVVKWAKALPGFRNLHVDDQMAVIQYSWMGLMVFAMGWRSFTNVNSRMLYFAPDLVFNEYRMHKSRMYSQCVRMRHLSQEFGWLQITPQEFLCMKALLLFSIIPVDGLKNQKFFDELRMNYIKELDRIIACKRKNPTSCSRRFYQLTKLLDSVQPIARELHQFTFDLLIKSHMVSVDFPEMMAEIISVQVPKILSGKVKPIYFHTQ

For the first experiment, the target named is Androgen receptor (Homo sapiens) (UniProt P10275). The experiment can be described thus: qHTS assay to identify small molecule antagonists of the androgen receptor (AR) signaling pathway using the MDA cell line (AID 743042; also: nearly all actives have a fitted effect of over 55% in size). As to conditions: MDA-kb2 AR-luc, MMTV luciferase, R1881 antagonist, 16 h; series mostly up to 70.3 µM; activity change, negative = inhibition: at the top concentration. Summed up:
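MDA-kb2 cells (human breast carcinoma, stably carrying an MMTV-luciferase reporter responsive to AR and GR) were plated at 3,000 cells/well and preincubated 5 hr at 37C, then given compound plus R1881 agonist for 16 h. ONE-Glo luminescence was read.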
(Quantitative high-throughput screening tests each substance at several concentrations.)
In the case of `Nc1ccccc1C(=O)Oc1ccc2ccccc2c1`, the “activity change, negative = inhibition” value was 76.3% (inactive).

In the case of `N#CC(Cl)Cl`, the “activity change, negative = inhibition” value was 76.6% (inactive).

Consider `[CH3][Hg][Cl]`, for which the “activity change, negative = inhibition” value is 5.06% (inactive).

Turning to `Cc1ccc(OP(=O)(Oc2ccccc2)Oc2ccccc2)cc1`, the “activity change, negative = inhibition” value is -3.74% [at 95 µM] (inactive).

Take `CCC(C)(C)C(=O)OC1=C(c2ccc(Cl)cc2Cl)C(=O)OC12CCCCC2`: the “activity change, negative = inhibition” value is 9.92% (inactive).

For `O=c1oc2ccccc2c(O)c1Cc1c(O)c2ccccc2oc1=O`, the “activity change, negative = inhibition” value is 29.1% [at 32.5 µM] (inactive).

As for `COP(=O)(OC)SCn1c(=O)oc2cc(Cl)cnc21`, the Potency was 48.6 µM (active).

Test system in a further experiment: not listed separately
The experiment in a line: qHTS assay to identify small molecule antagonists of the thyroid receptor (TR) signaling pathway - cell viability counter screen (AID 743064). Also: nearly all actives have a fitted effect of over 50% in size. The following applies: GH3.TRE-Luc viability, CellTiter-Fluor, 24 h; series mostly up to 70.3 µM; activity change, negative = cytotoxic: at the top concentration. Summed up:
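GH3.TRE-Luc rat pituitary cells dosed after 4 hr plating, co-stimulated with T3 at 1 nM final, incubated 23.5 h at 37 C. Viability measured in the same wells by CellTiter-Fluor fluorescence after 30 min further at 37 C.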
`Cc1cc(C(F)(C(F)(F)F)C(F)(F)F)ccc1NC(=O)c1cccc(I)c1C(=O)NC(C)(C)CS(C)(=O)=O`: the “activity change, negative = cytotoxic” value is -20.8% (inactive).

Turning to `CCOc1cc(C(C)(C)C)ccc1C1COC(c2c(F)cccc2F)=N1` (stereo not drawn), the Potency was 18.6 µM (active).

Take `Nc1ccccc1C(=O)Oc1ccc2ccccc2c1`: the “activity change, negative = cytotoxic” value is 3.51% (inactive).

`Nc1ccc(Cc2ccc(N)c(Cl)c2)cc1Cl`: the Potency was 52.7 µM (active).

As to `C[C@]12CC[C@@H]3c4ccc(OC(=O)N(CCCl)CCCl)cc4CC[C@H]3[C@@H]1CC[C@@H]2O`, the “activity change, negative = cytotoxic” value was 7.32% (inactive).

`CC(=O)Nc1ccc2c(c1)Cc1ccccc1-2`: the “activity change, negative = cytotoxic” value was -0.634% [at 95 µM] (inactive).

On to `BrCBr`, for which the “activity change, negative = cytotoxic” value was -1.44% [at 95 µM] (inactive).

Turning to `CN(C)C(=S)[S-].CN(C)C(=S)[S-].[Cu+2]`, the Potency is 1.49 µM (active).

Take `N#CC(Cl)Cl`: the Potency was 59.5 µM (active).

As for `CC(C)CCCCCCCOP(=O)(Oc1ccccc1)Oc1ccccc1`, the Potency was 27.4 µM (active).

For `O=C(CBr)c1ccc(O)cc1`, the “activity change, negative = cytotoxic” value is 3.41% (inactive).

As to `[CH3][Hg][Cl]`, the Potency is 0.861 µM (active).

Take `CCCCCCCCCBr`: the “activity change, negative = cytotoxic” value was -0.081% [at 95 µM] (inactive).

As for `Cc1ccc(OP(=O)(Oc2ccccc2)Oc2ccccc2)cc1`, the “activity change, negative = cytotoxic” value was 0.048% [at 95 µM] (inactive).

Turning to `S=C=Nc1cccc2ccccc12`, the “activity change, negative = cytotoxic” value is -11.8% (inactive).

Turning to `c1ccc(Nc2ccc3ccccc3c2)cc1`, the Potency is 60.8 µM (active).

`Clc1ccc(C(c2ccccc2Cl)C(Cl)(Cl)Cl)cc1` (stereo not drawn): the Potency was 27.5 µM (active) and 40.2 µM (active).

Take `[Cd+2].[Cl-].[Cl-]`: the Potency was 24.5 µM (active) and 30.6 µM (active).

For the compound `FC(F)(F)c1cccc(C2=CCN(CCc3ccc4ccccc4c3)CC2)c1`, the “activity change, negative = cytotoxic” value is 2.8% (inactive).

As for `Nc1ccc(Sc2ccc(N)cc2)cc1`, the “activity change, negative = cytotoxic” value is 14.8% (inactive).

As for `c1ccc(OCC2CO2)cc1` (stereo not drawn), the “activity change, negative = cytotoxic” value was -1% [at 95 µM] (inactive).

In the case of `CN(C)C1CSSSC1`, the “activity change, negative = cytotoxic” value was -2.73% (inactive).

In the case of `COP(=S)(OC)Oc1cc(Cl)c(Br)cc1Cl`, the “activity change, negative = cytotoxic” value is -26.9% (inactive).

As for `C1CCC2CCCCC2C1` (stereo not drawn), the “activity change, negative = cytotoxic” value is 1.21% [at 95 µM] (inactive).

For `O=c1oc2ccccc2c(O)c1Cc1c(O)c2ccccc2oc1=O`, the “activity change, negative = cytotoxic” value was -17.7% [at 32.5 µM] (inactive).

Regarding `Fc1cccc(Cl)c1CCl`, the “activity change, negative = cytotoxic” value is 9.52% (inactive).
